We go through 63 compounds from ChEMBL document CHEMBL4513216, “Probing the Open Global Health Chemical Diversity Library for Multistage-Active Starting Points for Next-Generation Antimalarials” (ACS Infect Dis, 2020).

Among all 69,000 compounds or so, about 8,600 (12%) showed an effect of 50% or more. What follows is part of a selection rich in strong results, with near analogues and random picks from the rest.

The subject of the test is Plasmodium berghei. Nature of the test: Screen against P. berghei liver stage (PbLuc), transformed with Luciferase, at 10uM. It counts as functional, HepG2. As to conditions: tested at 10 uM.
As to `COc1c(C2CCCN2C(=O)c2ccco2)c(C)nn1C` (stereo not drawn), the INHIBITION came to 7.18%.
Then `CNC(=O)[C@H]1C[C@@H]2CN(S(=O)(=O)c3cccc(F)c3)C[C@@H]2N1C`, with -23.8%; and `CNS(=O)(=O)c1cccc(C(C)NCc2ccc(C)o2)c1` (stereo not drawn), with 35.4%; and `CC(C)NCc1nc(-c2ccc3c(c2)OCO3)c[nH]1`, with -40.5%.
As to `CC(C)N1CCc2onc(Cn3cccc3)c2C1`, the INHIBITION worked out at 4.02%.
Next, `Cc1cc(C(=O)NC2(c3ccc(Br)cc3)CC2)n(C)n1`: 47%; `CCn1cc(NC(=O)NCCN2CCCCCC2=O)cn1`: 7.24%.
Next, `CSc1nsc(SCC(=O)c2cc3c(cc2Cl)NC(=O)C3)n1`: 18.4%.
Next, `Cc1nc(CN2CCN(C(=O)CCc3nc(C(C)(C)C)no3)CC2)cs1`: 30.8%.
As for `COc1cccc(CNc2nc(C)cc(C)n2)c1OC`, the INHIBITION is -11.7%.
Next, `CCC(C)c1csc(NC(=O)c2sc(-c3nnc[nH]3)nc2C)n1` (stereo not drawn): 37.8%; `OC(c1ccccc1)C1CCN(Cc2csc(-c3ncccn3)n2)CC1` (stereo not drawn): 59.8%.
Then `CCn1cc(CNc2ccc(Br)c(OC)c2)cn1`, with 32%; and `COC(=O)c1ccccc1NS(=O)(=O)c1c(C)nn(C)c1C`, with -7.93%.
For the compound `Cn1nnc2c1C(COCC1CC1)CN(C(=O)[C@H]1CCCO1)C2` (stereo partly drawn), the INHIBITION worked out at 68.9%.
With `NC(=O)NC1CCN(Cc2ccccc2OCC(F)(F)F)CC1`, the INHIBITION is reported as 6.7%.
Take `COc1cccc(CN2C[C@@H]3COC[C@]3(COCc3ccncc3)C2)c1`: the INHIBITION worked out at 28.4%.
`Cn1nnnc1SCC1Cc2ccccc2O1` (stereo not drawn): the INHIBITION was 17.2%.
Then `Cc1ccnn1CCC(=O)N(Cc1ccsc1)CC(C)C`, with 41.5%; and `Cn1nc2c(cc1=O)CN(CC(=O)Nc1nccs1)CC2`, with 13.3%; and `NC(=O)c1cc2c(nc1Oc1cccc(CN3CCCC3)c1F)CCC2`, with 62.1%.
In the case of `Cc1c(Cl)c(C(F)(F)F)nn1C(C)C(=O)NC1CCN(C)CC1` (stereo not drawn), the INHIBITION is listed as 26.8%.
`Cc1cccc(CN2CCS(=O)(=O)[C@@H]3CCN(C(=O)C4CC4)CC[C@@H]32)n1`: the INHIBITION came to 34.9%.
Next, `CCc1ccc(C2COCCN2C(=O)Nc2cccc(C(C)=O)c2)o1` (stereo not drawn): -2.9%.
Turning to `Cc1[nH]c2ccccc2c1-c1ccnc(N[C@@H](CO)C(C)C)n1`, the INHIBITION is listed as 36.7%.
Then `O=C(Cc1cccc(F)c1)N1CCc2ncnc(N3CCCC3)c2CC1`, with -13.9%.
Next, `O=S(=O)(NC1CCCOC1)c1ccc(C(F)(F)F)nc1` (stereo not drawn): 30%.
On to `Fc1ccccc1Cn1c(C2CCNCC2)cc2cccnc21`, for which the INHIBITION worked out at 52.55%.
Next, `CCN1CCC(CNC(=O)C2(c3cccc(C)c3)CC2)C1` (stereo not drawn): 37%; `CCN(Cc1cccnc1)C1CCN(c2ccccc2)C1=O` (stereo not drawn): -2.27%; `CCOc1ccccc1OC1CCN(C(=O)c2c[nH]nn2)CC1`: 33.8%.
`O=C(NCCc1c[nH]cn1)c1ccc(S(=O)(=O)NC2CCOC2)cc1` (stereo not drawn): the INHIBITION stood at 4.68%.
Then `CC1CCN(C(=O)[C@H]2C[C@@H]3CCN(CC4CCOCC4)C[C@H]3O2)CC1`, with -7.24%; and `CC(C)(C)c1n[nH]c(C2CN(C(=O)c3cc(C4CC4)on3)CCO2)n1` (stereo not drawn), with 35.5%.
On to `N#Cc1cccnc1N1CCN(S(=O)(=O)NCc2ccccc2)CC1`, for which the INHIBITION is recorded as 11.5%.
Take `Cc1nc(C)n(C2CCCN(C(=O)c3cc(C4CC4)on3)C2)n1` (stereo not drawn): the INHIBITION was 29.2%.
Regarding `CC(C)N1Cc2c(C(=O)N3CCOCC3)nn(C)c2C1`, the INHIBITION was determined as 6.82%.
Take `CS(=O)(=O)NCC1OCCc2cn(CC3CC3)nc21` (stereo not drawn): the INHIBITION was 44.2%.
Regarding `Cc1ccc(S(=O)(=O)N2CCC3(CC(C(=O)NCC(C)C)=NO3)C2)cc1` (stereo not drawn), the INHIBITION is -10.2%.
As to `O=C(CNC(=O)Nc1c(F)cc(F)cc1-c1ccccc1)NC1CC1`, the INHIBITION is reported as 3.93%.
With `COCC(O)CN(C)C(=O)NCc1ccc(-c2ccn[nH]2)cc1` (stereo not drawn), the INHIBITION is recorded as 51.7%.
Consider `Cc1ccc(OCCC(=O)NC2CCc3nccn3C2)cc1` (stereo not drawn), for which the INHIBITION came out at 22.1%.
`CNCC(=O)N1CCCCC1c1nccc(C)n1` (stereo not drawn): the INHIBITION was found to be 18.3%.
Then `CN(Cc1cccnc1)Cc1cncc2c1CCN(c1ccccn1)C2`, with 51.2%; and `NC(=O)CN1CCCC(c2ccnc(Nc3ncccn3)c2)C1` (stereo not drawn), with 37.55%; and `Cc1ncnc2c1CCN(C(=O)c1cccnc1)CC2`, with -2.17%.
For the compound `CN(C)c1ncc(CN2CCCC(Nc3ccc4c(c3)OCCO4)C2)s1` (stereo not drawn), the INHIBITION amounted to -0.217%.
Then `CC(CNC(=O)CCCn1cncn1)N1CCc2ccccc2C1` (stereo not drawn), with 69.7%.
Next, `CCn1ncc(CNC(=O)c2cn(CCC3CCCCN3)nn2)c1C` (stereo not drawn): 83.8%; `CCOc1ccc(NC(C)=O)cc1S(=O)(=O)Nc1ccon1`: 7.83%.
With `O=C(NC1CC1)[C@@H]1CN(Cc2ccc3c(c2)OCO3)C[C@H]2OCC[C@H]21`, the INHIBITION was 13.7%.
Next, `O=C(NCc1ccccc1-n1cccn1)N1CCC(N2CCCC2)C1` (stereo not drawn): 17.4%.
Then `CC(C)CCOCCNC(=O)Nc1ccc(F)c(C(N)=O)c1`, with -25.9%; and `Cc1cc(C(=O)Nc2ccc3c(ccn3CCN3CCOCC3)c2)on1`, with 12.8%; and `CN(CC1(O)CCCN(c2ccccn2)C1)C(=O)CC1CCOCC1` (stereo not drawn), with -51.4%.
`CC(C)CN1C[C@@H]2C(=O)N(C)C3(CCN(C(=O)C(C)C)CC3)[C@@H]2C1`: the INHIBITION is reported as -40.5%.
Consider `Cc1ccccc1COCCOCn1c(C)cc(=O)[nH]c1=O`, for which the INHIBITION is on record as 51.3%.
Turning to `Cc1cnn(CCNCc2nnc(C3CC3)o2)c1`, the INHIBITION is reported as 21.2%.
Next, `CN(CCCNC(=O)C1CCCN(C(N)=O)C1)S(C)(=O)=O` (stereo not drawn): 19.8%; `COc1ccc(CNC(=O)CCc2c(C)noc2C)cc1F`: -4.93%.
With `COc1cc(Oc2ccc(C#N)cn2)ccc1CN1CCCC1`, the INHIBITION stood at 82.9%.
Next, `CC(=O)c1cccc(-c2c[nH]c(C)n2)c1`: -30.5%; `O=C(c1nnn(-c2ccc(F)cc2)n1)N(CCO)Cc1ccccc1`: -137%.
